Laboratory results as given in PubChem BioAssay.
The source made the active and inactive calls.

Experiments:
[1] = system: Plasmodium falciparum Sir2 (PF13_0152, Sir2A); experiment: pfSir2 binders on small-molecule microarrays, primary screen, biochemical, small-molecule microarray, 635 nm fluorescence (AID 1098); conditions: small-molecule microarray binding, fluorescence 635 nm; higher = more signal;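 also: score merges spot fluorescence intensity with its signal-to-noise ratio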
[2] = small-molecule microarray binders of probe aDKK1, primary screen, biochemical, biotinylated probe, 635/667 nm fluorescence (AID 1099); conditions: higher = more signal;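 also: score merges 667nm spot fluorescence with signal to noise across triplicate slides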
[3] = small-molecule microarray binders of probe aCHRDL2, primary screen, biochemical, biotinylated probe, 635/667 nm fluorescence (AID 1100); conditions: higher = more signal
[4] = splicing luciferase reporter signal modulators, primary screen, spliceosome inhibition project, cell-based, HEK293, splice +/- reporter (AID 1101); conditions: luminescence, 24 h, higher = more signal, called active from +8 up or from −8 down;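 also: HEK293 cells carrying a splicing-competent luciferase reporter gene; test concentration not given here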
[5] = target: Fibroblast growth factor 10 (Homo sapiens) (UniProt O15520); experiment: FGF10 binders on small-molecule microarrays, primary screen, biochemical, small-molecule microarray, 635 nm fluorescence (AID 1102); conditions: FGF10 binding, fluorescence 635 nm, higher = more signal
Fibroblast growth factor 10 (Homo sapiens), sequence (O15520 whole entry, looked up): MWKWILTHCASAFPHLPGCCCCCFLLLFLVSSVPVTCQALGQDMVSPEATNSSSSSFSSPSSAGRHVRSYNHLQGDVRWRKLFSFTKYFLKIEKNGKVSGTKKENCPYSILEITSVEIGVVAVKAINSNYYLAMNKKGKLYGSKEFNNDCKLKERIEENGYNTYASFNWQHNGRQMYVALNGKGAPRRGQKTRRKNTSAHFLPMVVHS

[6] = system: glycogen synthase kinase-3 (GSK3A per assay name; protocol says GSK3B); experiment: GSK3 binders on small-molecule microarrays, primary screen, biochemical, small-molecule microarray, 635 nm fluorescence, GSK3A (AID 1103); conditions: small-molecule microarray binding, fluorescence 635 nm; higher = more signal; also: the record names both GSK3A and GSK3B
[7] = target: Epidermal growth factor receptor (Homo sapiens) (UniProt P00533); experiment: EGFR binders on small-molecule microarrays, primary screen, biochemical, small-molecule microarray, 635 nm fluorescence (AID 1104); conditions: EGFR binding, higher = more signal;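 also: score merges 667 nm emission intensity with spot signal to noise over triplicate slides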
Epidermal growth factor receptor (Homo sapiens), sequence (P00533 whole entry, looked up): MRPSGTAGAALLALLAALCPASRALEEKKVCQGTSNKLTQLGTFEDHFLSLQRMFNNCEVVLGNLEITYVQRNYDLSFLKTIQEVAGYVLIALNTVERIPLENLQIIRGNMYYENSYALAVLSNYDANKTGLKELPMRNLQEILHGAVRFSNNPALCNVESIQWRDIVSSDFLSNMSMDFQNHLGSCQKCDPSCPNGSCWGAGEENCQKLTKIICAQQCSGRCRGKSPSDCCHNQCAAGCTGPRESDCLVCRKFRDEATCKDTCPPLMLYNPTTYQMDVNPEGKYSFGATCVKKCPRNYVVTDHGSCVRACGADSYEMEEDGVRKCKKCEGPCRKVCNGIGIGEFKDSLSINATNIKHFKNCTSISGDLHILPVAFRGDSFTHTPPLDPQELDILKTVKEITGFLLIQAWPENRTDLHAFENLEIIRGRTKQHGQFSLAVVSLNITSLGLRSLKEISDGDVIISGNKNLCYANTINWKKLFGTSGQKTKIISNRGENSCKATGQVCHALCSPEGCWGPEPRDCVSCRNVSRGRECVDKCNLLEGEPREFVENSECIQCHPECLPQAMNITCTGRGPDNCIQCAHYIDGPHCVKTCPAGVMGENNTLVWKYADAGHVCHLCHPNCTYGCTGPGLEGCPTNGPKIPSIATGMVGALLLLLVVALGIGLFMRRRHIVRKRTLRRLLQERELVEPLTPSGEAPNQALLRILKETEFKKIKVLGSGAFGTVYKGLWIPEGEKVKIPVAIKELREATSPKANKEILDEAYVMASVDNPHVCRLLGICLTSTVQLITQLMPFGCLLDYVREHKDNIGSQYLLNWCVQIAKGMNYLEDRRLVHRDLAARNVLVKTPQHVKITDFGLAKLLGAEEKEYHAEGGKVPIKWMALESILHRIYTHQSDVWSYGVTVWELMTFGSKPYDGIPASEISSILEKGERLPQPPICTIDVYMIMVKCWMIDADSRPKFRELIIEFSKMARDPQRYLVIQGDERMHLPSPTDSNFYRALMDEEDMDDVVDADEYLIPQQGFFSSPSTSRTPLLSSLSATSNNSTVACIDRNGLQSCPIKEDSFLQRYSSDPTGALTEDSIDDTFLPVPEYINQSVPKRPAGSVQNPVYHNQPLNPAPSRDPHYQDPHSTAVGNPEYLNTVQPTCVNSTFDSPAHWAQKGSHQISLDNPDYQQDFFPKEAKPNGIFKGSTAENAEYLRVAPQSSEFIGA

[8] = target: Follistatin-related protein 3 (Homo sapiens) (UniProt O95633); experiment: FSTL3 binders on small-molecule microarrays, primary screen, biochemical, small-molecule microarray, 635 nm fluorescence (AID 1105); conditions: FSTL3 binding, higher = more signal;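 also: score merges emission near 667 nm and signal to noise per printed spot across three slides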
Follistatin-related protein 3 (Homo sapiens), sequence (O95633 whole entry, looked up): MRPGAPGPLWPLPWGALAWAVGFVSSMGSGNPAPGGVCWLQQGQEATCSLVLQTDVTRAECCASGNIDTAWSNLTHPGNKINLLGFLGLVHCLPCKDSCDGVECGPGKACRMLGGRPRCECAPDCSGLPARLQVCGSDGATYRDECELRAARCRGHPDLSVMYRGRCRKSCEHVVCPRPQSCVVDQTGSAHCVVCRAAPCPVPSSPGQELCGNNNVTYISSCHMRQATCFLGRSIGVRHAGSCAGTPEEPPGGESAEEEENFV

[9] = target: Dickkopf-related protein 1 (Homo sapiens) (UniProt O94907); experiment: DKK1 binders on small-molecule microarrays, primary screen, biochemical, small-molecule microarray, 635 nm fluorescence scan (AID 1106); conditions: DKK1 binding, higher = more signal;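 also: score merges emission near 667 nm with signal to noise over three replicate slides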
Dickkopf-related protein 1 (Homo sapiens), sequence (O94907 whole entry, looked up): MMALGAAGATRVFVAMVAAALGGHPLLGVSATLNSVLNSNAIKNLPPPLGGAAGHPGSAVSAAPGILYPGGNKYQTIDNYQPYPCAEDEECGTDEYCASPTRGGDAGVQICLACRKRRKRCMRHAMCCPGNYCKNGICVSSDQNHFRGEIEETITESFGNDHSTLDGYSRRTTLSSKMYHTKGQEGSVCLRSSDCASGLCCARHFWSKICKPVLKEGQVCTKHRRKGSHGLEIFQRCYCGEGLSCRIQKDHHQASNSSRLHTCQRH

[10] = system: Inhibin beta A chain (activin A); experiment: INHBA (activin A) binders on microarrays, primary screen, biochemical, small-molecule microarray, 635 nm fluorescence scan (AID 1107); conditions: small-molecule microarray binding, higher = more signal;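 also: mouse activin A protein probed at 4.33 µg/mL on printed slides; score merges bound-protein fluorescence near 667 nm with spot signal-to-noise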
[11] = system: Human papillomavirus type 1a protein E7 (residues 44-93); experiment: HPV1a E7 fragment binders on microarrays, primary screen, biochemical, small-molecule microarray, residues 44-93, 635 nm fluorescence (AID 1108); conditions: small-molecule microarray binding, fluorescence 635 nm; higher = more signal;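 also: E7 fragment applied at 1 µg/mL in TBST for 1 h at 4 C; score combines spot fluorescence with its signal to noise ratio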
[12] = modulators of HCV replicon luciferase signal, primary screen, HCV replication inhibitor project, Huh7 cells, luciferase reporter (AID 1109); conditions: 48 h, higher = more signal;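 also: huh7 hepatoma cells harbouring a luciferase neomycin HCV replicon reporter; luciferase luminescence as measure of HCV replicon replication; test concentration not given here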
[13] = target: Left-right determination factor 2 (Homo sapiens) (UniProt O00292); experiment: LEFTY2 binders on small-molecule microarrays, primary screen, biochemical, small-molecule microarray, 635 nm fluorescence scan (AID 1110); conditions: LEFTY2 binding, higher = more signal
Left-right determination factor 2 (Homo sapiens), sequence (O00292 whole entry, looked up): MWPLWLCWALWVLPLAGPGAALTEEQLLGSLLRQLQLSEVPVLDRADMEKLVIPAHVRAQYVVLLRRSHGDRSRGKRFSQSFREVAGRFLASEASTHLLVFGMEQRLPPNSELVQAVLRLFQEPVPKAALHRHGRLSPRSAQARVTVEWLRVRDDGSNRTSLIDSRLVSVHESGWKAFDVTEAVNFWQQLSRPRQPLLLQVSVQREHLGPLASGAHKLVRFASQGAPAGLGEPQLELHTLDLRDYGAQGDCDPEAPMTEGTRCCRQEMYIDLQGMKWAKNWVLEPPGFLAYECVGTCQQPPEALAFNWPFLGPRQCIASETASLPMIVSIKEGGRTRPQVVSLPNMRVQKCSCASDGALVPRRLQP

[14] = target: Calmodulin-1 (Homo sapiens) (UniProt P0DP23); experiment: CALM1 binders on microarrays, EGTA buffer, profiling panel, biochemical, small-molecule microarray, Cy5-labelled CALM1 (AID 1111); conditions: Cy5-CALM1 binding fluorescence, higher = more signal;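 also: labelled calmodulin applied in Tris saline Tween buffer holding calcium plus EGTA and DTT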
[15] = target: Calmodulin-1 (Homo sapiens) (UniProt P0DP23); experiment: calcium-bound CALM1 binders on microarrays, profiling panel, artefact control for SMM control-protein annotation, biochemical, small-molecule microarray, Cy5-labelled CALM1, plus calcium (AID 1112); conditions: Cy5-CALM1 binding fluorescence, higher = more signal;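 also: score merges spot fluorescence with signal to noise from triplicate slides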
[16] = small-molecule microarray binders of probe aWnt5a, primary screen, biochemical, biotinylated probe, 635/667 nm fluorescence (AID 1113); conditions: higher = more signal;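 also: score merges 667 nm fluorescence intensity with signal-to-noise per printed feature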
[17] = small-molecule microarray binders of probe aShh, primary screen, biochemical, biotinylated probe, 635/667 nm fluorescence (AID 1114); conditions: higher = more signal;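 also: probe is biotin-labelled aShh protein from a stem cell growth factor screen; measures binding of labelled protein to compounds printed on the slide; score merges feature fluorescence at 667 nm with signal-to-noise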
[18] = small-molecule microarray binders of probe aNog, primary screen, biochemical, biotinylated probe, 635/667 nm fluorescence (AID 1115); conditions: higher = more signal;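 also: probe is biotinylated aNog protein used at 0.15 µg/mL for 1 h at 4 C; z-score combines 667 nm fluorescence of each spot with its signal to noise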
[19] = target: Torsin-1A-interacting protein 1 (Homo sapiens) (UniProt Q5JTV8); experiment: LAP1 binders from COS7 cell lysate, primary screen, small-molecule microarray, 635/667 nm fluorescence (AID 1116); conditions: COS7-hLAP1 lysate binding, 635 nm fluorescence, higher = more signal
Torsin-1A-interacting protein 1 (Homo sapiens), sequence (Q5JTV8 whole entry, looked up): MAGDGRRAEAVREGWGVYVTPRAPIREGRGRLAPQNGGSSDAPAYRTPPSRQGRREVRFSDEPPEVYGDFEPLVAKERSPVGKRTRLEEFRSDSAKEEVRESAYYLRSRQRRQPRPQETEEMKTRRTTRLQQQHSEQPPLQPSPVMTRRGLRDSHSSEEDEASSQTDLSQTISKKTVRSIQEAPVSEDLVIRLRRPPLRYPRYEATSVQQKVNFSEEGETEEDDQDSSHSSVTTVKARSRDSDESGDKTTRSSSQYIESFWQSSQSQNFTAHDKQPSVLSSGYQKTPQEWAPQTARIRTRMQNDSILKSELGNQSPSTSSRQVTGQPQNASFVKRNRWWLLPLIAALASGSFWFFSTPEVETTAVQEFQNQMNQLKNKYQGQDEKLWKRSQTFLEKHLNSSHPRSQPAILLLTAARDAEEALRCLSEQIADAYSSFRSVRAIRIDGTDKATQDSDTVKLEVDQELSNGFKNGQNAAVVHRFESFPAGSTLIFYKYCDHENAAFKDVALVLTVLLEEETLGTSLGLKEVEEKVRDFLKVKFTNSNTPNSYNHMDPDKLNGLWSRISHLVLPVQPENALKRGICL

[20] = target: Alpha-bungarotoxin (Bungarus multicinctus) (UniProt P60615); experiment: alpha-bungarotoxin binders on microarray, profiling panel, artefact control for SMM control protein annotation, biochemical, small-molecule microarray, Alexa647 label, 635/667 nm fluorescence (AID 1117); conditions: alpha-BTX-A647 binding fluorescence, higher = more signal
Alpha-bungarotoxin (Bungarus multicinctus), sequence (P60615 whole entry, looked up): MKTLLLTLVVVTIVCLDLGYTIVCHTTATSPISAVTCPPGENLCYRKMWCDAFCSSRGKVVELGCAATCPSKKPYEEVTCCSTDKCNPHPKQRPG

Row | SMILES | composite z-score [1] | composite z-score [2] | composite z-score [3] | z-score [4] | composite z-score [5] | composite z-score [6] | composite z-score [7] | composite z-score [8] | composite z-score [9] | composite z-score [10] | composite z-score [11] | z-score [12] | composite z-score [13] | composite z-score [14] | composite z-score [15] | composite z-score [16] | composite z-score [17] | composite z-score [18] | composite z-score [19] | composite z-score [20]
1 | COCCOC(=O)N1C(=O)[C@@]2(c3cc(C#CCNC(N)=O)ccc31)[C@H](C(=O)N1CCCCCCC1)[C@H]1C(=O)O[C@H](c3ccccc3)[C@H](c3ccccc3)N1[C@@H]2c1ccc(OCCO)cc1 | 0.918 | 0.774 | 0.989 | 0.524 (inactive) | 0.544 | 0.211 | 0.588 | 0.762 | 0.0313 | 0.999 | 0.748 | -0.431 | 0.277 | 1.13 | 0.801 | 0.0075 | -0.138 | -0.118 | 0.263 | 1.09
2 | [N-]=[N+]=Nc1ccccc1[C@@H]1OC(c2ccc(OCCCO)cc2)=N[C@]1(CCS(=O)(=O)c1ccccc1)C(=O)NCc1ccccc1 | 1.29 | 1.24 | 1.28 | 0.385 (inactive) | 1.25 | 0.309 | 0.0329 | 1.18 | -0.244 | 1.06 | 1.41 | 0.0858 | 0.343 | 2.03 | 0.603 | 0.0338 | 0.0469 | 1.6 | 2.15 | 1.9
3 | COC(=O)[C@@]1(Cc2ccccc2)[C@H]2c3cc(C(=O)N4CCCC4)n(CCO)c3C[C@H]2CN1C(=O)c1ccccc1 | 0.346 | 2.22 | 1.5 | -1.88 (inactive) | 0.615 | 0.343 | 0.414 | 1.14 | 0.337 | 0.305 | 0.34 | -1.02 | 0.167 | 2.71 | 1.07 | 0.853 | 0.436 | 0.922 | 3.95 | 1.48
4 | COc1cccc(C)c1NC(=O)O[C@H]1[C@H](OC(=O)Nc2ccccc2)[C@H](OC(=O)Nc2ccccc2)[C@@H](OC)O[C@@H]1CO | 1.1 | 0.245 | 0.708 | 0.419 (inactive) | 0.96 | 0.0861 | -0.0372 | 0.367 | -0.294 | 0.179 | 1.3 | -2.96 | -0.183 | 1.81 | 0.645 | 0.0775 | 0.775 | -0.236 | 0.0722 | 1.3
5 | O=[N+]([O-])c1ccc(C[n+]2ccc(-c3ccc(CO)cc3)cc2)o1 | 1.2 | -0.0024 | 0.192 | -0.0885 (inactive) | 0.527 | 0.213 | 0.224 | 1.45 | 0.253 | 1.86 | 0.418 | 0.007 | 0.187 | -0.165 | 0.451 | -0.001 | 0.172 | 0.327 | 1.12 | 1.49
6 | CCCCC(=C=CC[C@H](O)c1ccccc1OCCO)C[C@H](O)c1ccccn1 | 1.36 | -0.127 | 0.211 | -0.471 (inactive) | 0.551 | -0.251 | 0.324 | 0.549 | -0.0601 | 1.54 | 0.0797 | -0.619 | 0.377 | -0.0455 | -0.351 | -0.126 | -0.0769 | -0.388 | 0.934 | 0.697
7 | O=C1O[C@H](c2ccccc2)[C@H](c2ccccc2)N2[C@H]1[C@@H](C(=O)NC[C@H](O)c1ccccc1)[C@]1(C(=O)Nc3ccccc31)[C@H]2c1ccccc1OCCO | 1.61 | -0.0915 | 0.499 | -2.06 (inactive) | 0.561 | 0.447 | 0.0728 | 0.263 | -0.0453 | 0.914 | 1.4 | -3.34 | -0.11 | 1.31 | 0.376 | -0.027 | 1.47 | 2.84 | 1.41 | 2.46
8 | C[C@H]1NC(=O)C([C@@H](C)OCc2ccccc2)NC(=O)[C@@]23C(=O)N[C@@H](Cc4ccccc4)C2[C@H](C)[C@@]2(C)O[C@H]2C3/C=C/CC/C=C/CNC1=O (stereo not given in full) | -0.0404 | 0.0094 | -0.298 | -1.39 (inactive) | 0.365 | -0.248 | 0.279 | 0.575 | 0.506 | 1.42 | -0.165 | -0.631 | 0.416 | -0.377 | -0.377 | 0.0919 | 0.0815 | -0.37 | 0.26 | 0.421
9 | COC(=O)[C@]1(Cc2ccccc2N=[N+]=[N-])N=C(c2ccc(OCCCO)cc2)O[C@@H]1c1ccccc1 | 1.12 | 0.974 | 1.12 | 9.3 (active) | -0.261 | 0.196 | -0.355 | -0.105 | -0.932 | 0.897 | -0.296 | -3.3 | -0.96 | 0.279 | 0.41 | 0.0831 | -0.111 | 0.534 | 0.738 | 0.41
10 | CCCCCCC#C[Si](O[C@H](c1ccccc1)c1cn(Cc2cccc(Cl)c2)nn1)(C(C)C)C(C)C | 1.11 | -0.166 | -0.287 | -0.577 (inactive) | 0.155 | 0.57 | 0.269 | 0.309 | 0.0628 | 0.308 | 0.564 | -0.775 | 0.198 | -0.0008 | -0.159 | -0.124 | -0.0035 | -0.118 | 0.343 | -0.0766
